Here are results for 5 compounds from PubChem BioAssay.

Calls of active or inactive are those of the source.

Test [1] can be described thus: small molecules captured by biotinylated probe aFSTL3 – biochemical, small-molecule microarray, fluorescence 635/667, stem cell growth factor project, primary screen (AID 1064).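 Further: measures binding of the biotinylated anti-FSTL3 antibody to printed compounds.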 As to conditions: higher = more signal.
The nature of test [2]: binders from COS7 lysate, DM2A8 probe, primary screen, torsin A project, cell lysate, small-molecule microarray, fluorescence 635/667 (AID 1065). To be noted: higher = more signal, COS7 lysate expressing mutant human TOR1A.
A short description of test [3]: small molecules captured by biotinylated probe aFGF2 – biochemical, small-molecule microarray, fluorescence 635/667, stem cell growth factor project, primary screen (AID 1067).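 Further: measures binding of biotinylated aFGF2 protein to printed compounds on slides; z-score merges feature fluorescence and signal-to-noise across triplicate slides.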 To be noted: higher = more signal.
The nature of test [4]: small molecules captured by biotinylated probe aFGF10 – biochemical, small-molecule microarray, fluorescence 635/667, stem cell growth factor project, primary screen (AID 1071).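 Further: score merges 667 nm spot intensity and signal to noise from triplicate slides.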 To be noted: higher = more signal.
The target in test [5] is Neurogenic locus notch homolog protein 2 (Homo sapiens) (UniProt Q04721). The test is described as follows: small molecules binding Notch2 protein – biochemical, small-molecule microarray, 635 nm fluorescence, stem cell growth factors, primary screen (AID 1073). To be noted: higher = more signal.
Chain of Neurogenic locus notch homolog protein 2 (Homo sapiens) (Q04721 whole entry, looked up, canonical isoform): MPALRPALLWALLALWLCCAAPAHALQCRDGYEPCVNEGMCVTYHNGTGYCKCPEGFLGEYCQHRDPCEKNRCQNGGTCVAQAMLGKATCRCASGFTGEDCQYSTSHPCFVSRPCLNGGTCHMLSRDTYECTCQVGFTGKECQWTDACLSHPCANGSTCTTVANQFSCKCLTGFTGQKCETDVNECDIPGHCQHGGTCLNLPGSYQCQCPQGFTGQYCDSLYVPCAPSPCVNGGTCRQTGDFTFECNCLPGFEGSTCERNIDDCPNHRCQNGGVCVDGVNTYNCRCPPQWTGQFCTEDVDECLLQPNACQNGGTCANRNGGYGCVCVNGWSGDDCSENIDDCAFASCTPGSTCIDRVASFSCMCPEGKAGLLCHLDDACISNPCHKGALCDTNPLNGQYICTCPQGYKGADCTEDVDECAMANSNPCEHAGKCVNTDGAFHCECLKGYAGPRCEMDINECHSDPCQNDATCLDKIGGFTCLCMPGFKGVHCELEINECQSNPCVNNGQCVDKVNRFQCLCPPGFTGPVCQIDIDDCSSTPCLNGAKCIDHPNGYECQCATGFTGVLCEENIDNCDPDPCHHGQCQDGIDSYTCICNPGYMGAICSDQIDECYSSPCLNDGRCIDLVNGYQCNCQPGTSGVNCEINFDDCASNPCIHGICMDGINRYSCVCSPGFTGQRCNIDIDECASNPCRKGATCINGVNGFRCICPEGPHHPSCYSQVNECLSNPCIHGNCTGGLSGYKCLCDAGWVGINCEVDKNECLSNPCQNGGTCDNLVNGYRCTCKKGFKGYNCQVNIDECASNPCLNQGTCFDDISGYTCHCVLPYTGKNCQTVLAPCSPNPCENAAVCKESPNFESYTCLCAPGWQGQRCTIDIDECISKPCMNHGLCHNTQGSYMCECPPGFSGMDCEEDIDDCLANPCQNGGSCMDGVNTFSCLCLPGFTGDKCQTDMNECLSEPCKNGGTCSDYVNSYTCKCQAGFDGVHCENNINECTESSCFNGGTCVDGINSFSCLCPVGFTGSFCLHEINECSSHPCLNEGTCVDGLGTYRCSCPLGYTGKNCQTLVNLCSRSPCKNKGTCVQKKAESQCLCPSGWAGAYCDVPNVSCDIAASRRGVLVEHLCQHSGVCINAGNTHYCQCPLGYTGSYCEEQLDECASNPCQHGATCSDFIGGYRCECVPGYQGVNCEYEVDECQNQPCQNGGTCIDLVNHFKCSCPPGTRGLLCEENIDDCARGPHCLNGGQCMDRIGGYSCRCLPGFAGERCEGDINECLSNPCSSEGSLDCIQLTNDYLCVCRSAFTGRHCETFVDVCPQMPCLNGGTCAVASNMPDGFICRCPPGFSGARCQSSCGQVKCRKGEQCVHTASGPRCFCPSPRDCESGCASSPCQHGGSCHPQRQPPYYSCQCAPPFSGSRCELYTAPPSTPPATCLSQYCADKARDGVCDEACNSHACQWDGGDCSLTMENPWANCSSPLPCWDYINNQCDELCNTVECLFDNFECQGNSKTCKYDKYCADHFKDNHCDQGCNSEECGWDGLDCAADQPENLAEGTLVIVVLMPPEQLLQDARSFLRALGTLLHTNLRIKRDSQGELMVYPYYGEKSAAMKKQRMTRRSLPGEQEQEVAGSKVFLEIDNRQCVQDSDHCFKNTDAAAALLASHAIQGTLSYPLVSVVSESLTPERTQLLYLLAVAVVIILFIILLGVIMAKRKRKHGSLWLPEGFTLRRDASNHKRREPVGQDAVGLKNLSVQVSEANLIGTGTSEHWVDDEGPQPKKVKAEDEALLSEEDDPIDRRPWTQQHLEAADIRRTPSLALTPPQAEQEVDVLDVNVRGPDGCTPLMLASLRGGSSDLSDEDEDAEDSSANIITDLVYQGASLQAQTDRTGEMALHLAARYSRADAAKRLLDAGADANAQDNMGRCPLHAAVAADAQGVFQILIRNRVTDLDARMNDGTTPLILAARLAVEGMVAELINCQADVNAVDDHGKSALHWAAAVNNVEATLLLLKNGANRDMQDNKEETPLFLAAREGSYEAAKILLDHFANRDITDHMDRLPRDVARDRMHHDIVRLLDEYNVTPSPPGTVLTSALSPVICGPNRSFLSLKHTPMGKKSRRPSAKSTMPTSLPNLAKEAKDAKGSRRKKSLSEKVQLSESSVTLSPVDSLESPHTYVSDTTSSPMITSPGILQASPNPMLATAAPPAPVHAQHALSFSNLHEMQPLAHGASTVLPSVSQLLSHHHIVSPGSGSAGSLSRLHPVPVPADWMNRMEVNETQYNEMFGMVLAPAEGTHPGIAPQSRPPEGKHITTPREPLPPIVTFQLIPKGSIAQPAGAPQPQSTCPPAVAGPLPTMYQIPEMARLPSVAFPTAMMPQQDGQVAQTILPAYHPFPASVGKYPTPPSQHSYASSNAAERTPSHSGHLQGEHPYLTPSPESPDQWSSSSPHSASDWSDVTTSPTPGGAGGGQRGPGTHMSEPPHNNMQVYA
Test [6] addresses Pro-neuregulin-1, membrane-bound isoform (Homo sapiens) (UniProt Q02297). In words: small molecules binding neuregulin-1 protein – biochemical, small-molecule microarray, fluorescence 635/667, psychiatric disease protein project, primary screen (AID 1075).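 Further: score combines 667 nm spot fluorescence with signal to noise.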 To be noted: NRG1 binding, 635 nm fluorescence, higher = more signal.
Test [7] deals with Neuregulin-1 EGF-like domain. In words: small molecules binding NRG1 EGF domain – biochemical, small-molecule microarray, 635 nm fluorescence, primary screen (AID 1081).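 Further: binding of the protein to compounds printed on small-molecule microarray slides.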 As to conditions: higher = more signal.
The nature of test [8]: FRG1 expression reporter modulators in myotubes – cell-based, C2C12 myotubes, firefly/Renilla luciferase, luminescence, FRG1 inhibition for FSHD, primary screen (AID 1084). As to conditions: FRG1 promoter luciferase, higher = more signal, called active from +8 up or from −8 down.
Test [9] can be described thus: small molecules captured by biotinylated probe aFST – biochemical, small-molecule microarray, fluorescence 635/667, stem cell growth factor project, primary screen (AID 1086).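 Further: score merges 667 nm fluorescence with signal-to-noise of each printed compound spot.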 To be noted: higher = more signal.
Test [10] in a line: binders of probe aHhip on microarray, primary screen, stem cell growth factor project, biochemical, small-molecule microarray, fluorescence 635/667 (AID 1087).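 Further: score merges spot fluorescence at 667nm with spot signal to noise ratio.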 As to conditions: higher = more signal.
Test [11] has as its system PRMT1 (protein arginine N-methyltransferase 1). In words: small molecules binding arginine methyltransferase PRMT1 – biochemical, small-molecule microarray, 635 nm fluorescence, primary screen (AID 1088).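 Further: binding of Prmt1 protein to compounds spotted on small-molecule microarray slides.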 As to conditions: higher = more signal.
The nature of test [12]: growth effects on S. cerevisiae YJM789 – YJM789 clinical isolate, OD600, 24 h, basal, primary screen (AID 1089).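 Further: growth of clinical yeast isolate S. cerevisiae YJM 789 seeded 1000 cells per well; test concentration not given here.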 As to conditions: higher = more signal, called active from +8 up or from −8 down.
Test [13] is described as follows: S. pombe growth modifiers, basal conditions – strain 972, OD600, 24 h, no modulator, primary screen (AID 1090).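 Further: basal condition with compound alone and no growth modifier present; test concentration not given here.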 To be noted: S. pombe 972 growth, higher = more signal, called active from +8 up or from −8 down.
Test [14] can be described thus: budding yeast growth modifiers under rapamycin – strain BY4716, OD600, 96 h, primary screen (AID 1091). Further: test concentration not given here. To be noted: S. cerevisiae BY4716 + rapamycin, higher = more signal, called active from +8 up or from −8 down.
Test [15] has as its target Torsin-1A-interacting protein 2 (Homo sapiens) (UniProt Q8NFQ8). The test is described as follows: small molecules binding lysate-expressed LULL1 – cell lysate, human LULL1 lysate, 635/667 nm fluorescence, primary screen (AID 1092).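 Further: probe is lysate of COS7 cells overexpressing human LULL1; score merges per-feature 667 nm fluorescence with signal-to-noise.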 To be noted: small-molecule microarray, hLULL1 lysate binding, 635 nm fluorescence; higher = more signal.
Test [16] is described as follows: optical density change of DRC41 E. coli – strain DRC41, OD650, 24 h, E. coli filamentation project, primary screen (AID 1093).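 Further: MC1000 strain lacking acrAB efflux and sulA so SOS filamentation is blocked; test concentration not given here.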 As to conditions: E. coli DRC41 growth, higher = more signal, called active from +8 up or from −8 down.
The nature of test [17]: probe aLefty2 binding to arrayed compounds – biochemical, biotinylated probe, 635/667 nm fluorescence, primary screen (AID 1094).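 Further: score merges spot fluorescence near 667 nm with spot signal-to-noise ratio.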 To be noted: small-molecule microarray, higher = more signal.
Test [18] has as its system Noggin (protein binding on small-molecule microarray). The test is described as follows: small molecules binding Noggin protein – biochemical, 635/667 nm fluorescence, primary screen (AID 1095).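 Further: score merges 667 nm feature fluorescence with signal to noise over triplicate slides.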 As to conditions: 635 nm fluorescence, higher = more signal.
The target in test [19] is Neurogenic locus notch homolog protein 3 (Homo sapiens) (UniProt Q9UM47). The test is described as follows: small molecules binding NOTCH3 protein – biochemical, 635/667 nm fluorescence, primary screen (AID 1096). To be noted: small-molecule microarray, 635 nm fluorescence, higher = more signal.
The nature of test [20]: probe aEGFR binding to arrayed compounds – biochemical, biotinylated probe, 635/667 nm fluorescence, primary screen (AID 1097).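 Further: probe is a biotinylated anti-EGFR antibody binding compounds printed on slides; score combines fluorescence near 667 nm and signal to noise of each spot.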 To be noted: small-molecule microarray, higher = more signal.

Chain of Torsin-1A-interacting protein 2 (Homo sapiens) (Q8NFQ8 whole entry, looked up): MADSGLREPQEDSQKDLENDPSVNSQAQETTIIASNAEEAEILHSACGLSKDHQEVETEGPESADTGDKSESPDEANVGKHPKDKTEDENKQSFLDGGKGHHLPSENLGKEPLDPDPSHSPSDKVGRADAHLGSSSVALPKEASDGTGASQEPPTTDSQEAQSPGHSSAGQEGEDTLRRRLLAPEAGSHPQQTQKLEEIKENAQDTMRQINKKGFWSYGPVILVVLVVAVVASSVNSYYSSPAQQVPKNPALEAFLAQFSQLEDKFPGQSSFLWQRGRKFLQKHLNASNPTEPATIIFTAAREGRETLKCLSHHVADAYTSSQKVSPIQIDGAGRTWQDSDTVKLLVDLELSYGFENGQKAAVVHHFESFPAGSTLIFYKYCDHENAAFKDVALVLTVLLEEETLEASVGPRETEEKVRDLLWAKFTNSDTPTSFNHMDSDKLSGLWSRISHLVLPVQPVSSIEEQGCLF
Chain of Pro-neuregulin-1, membrane-bound isoform (Homo sapiens) (Q02297 whole entry, looked up, the tested form may be a part, canonical isoform): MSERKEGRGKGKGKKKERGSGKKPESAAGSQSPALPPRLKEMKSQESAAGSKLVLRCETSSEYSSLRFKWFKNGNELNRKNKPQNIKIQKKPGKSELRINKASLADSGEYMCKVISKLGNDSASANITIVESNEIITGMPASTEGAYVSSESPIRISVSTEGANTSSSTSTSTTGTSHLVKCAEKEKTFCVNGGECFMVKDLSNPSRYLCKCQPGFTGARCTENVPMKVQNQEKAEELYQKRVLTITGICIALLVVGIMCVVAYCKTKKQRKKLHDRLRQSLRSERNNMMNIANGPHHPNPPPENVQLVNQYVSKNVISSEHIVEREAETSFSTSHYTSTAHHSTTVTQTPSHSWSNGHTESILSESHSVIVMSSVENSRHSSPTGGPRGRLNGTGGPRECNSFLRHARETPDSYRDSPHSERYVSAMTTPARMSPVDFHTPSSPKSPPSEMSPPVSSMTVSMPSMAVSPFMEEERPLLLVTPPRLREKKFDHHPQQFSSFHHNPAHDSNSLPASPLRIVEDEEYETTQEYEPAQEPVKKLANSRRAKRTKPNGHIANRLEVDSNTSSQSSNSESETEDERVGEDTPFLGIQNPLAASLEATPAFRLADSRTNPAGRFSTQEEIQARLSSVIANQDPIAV

For the compound `C[C@@]1([C@@H](NC(=O)c2ccccc2)c2ccc(-c3ccccc3)cc2)C[C@H]1C1CCCCC1`, the composite z-score was 0.742 in [1]; -0.671 in test [2]; 0.0891 in test [3]; -0.227 in test [4]; 1.16 in [5]; -0.0156 in test [6]. Further, the composite z-score in test [7] was -0.382; in [9], 0.57; in test [10], 0.122; in test [11], -1.93; in test [15], 0.429; in test [17] it was 0.527. Also, the values for the composite z-score in test [18], in [19] and in test [20] were -0.992, -1.42 and 0.247, respectively. Also, the z-score in test [8] was 2.09 (inactive); in [12] it was -0.0151 (inactive); in test [13], 0.443 (inactive); in test [14], 0.32 (inactive); in test [16], -1.48 (inactive).

With `COC(=O)[C@@]1(Cc2ccc(F)cc2)[C@H]2c3cc(C(=O)N(C)C)n(Cc4ccc(S(C)(=O)=O)cc4)c3C[C@H]2CN1C(=O)c1ccccc1`, the composite z-score in test [1] turned out to be 0.244; in [2] it was 0.657; in test [3] it was 0.209; in test [4], 0.629; in [5] it was 1.41; in test [6], 1.79. Besides, the composite z-score in [7] is 1.19; in test [9], 0.198; in test [10], 0.0274; in test [11] it was -0.213; in test [15], 2.23; in [17] it was 0.124. Moreover, the composite z-score in [18] is -0.139; in test [19] it was 0.49; in test [20], -0.0045. For the same compound, the z-score in test [8] was 0.0659 (inactive); in test [12], 0.304 (inactive); in test [13], 1.21 (inactive); in test [14] it was 0.147 (inactive); in test [16], 0.321 (inactive).

For `COc1ccc([C@H]2OC[C@@H]3CC4(CC=CC4)C(=O)N32)cc1`, the composite z-score was 0.0596 in test [1]; -0.407 in test [2]; -0.129 in [3]; 0.479 in test [4]; -0.321 in test [5]; -0.105 in test [6]. The composite z-score in [7] is 1; in test [9], -0.0135; in test [10], -0.236; in test [11], 1.08; in test [15], 1.24; in [17] it was -0.0171. Further, the composite z-score turned out to be 1.08 in test [18], 0.527 in [19] and 0.0376 in [20]. Further, the z-score in test [8] is 1.43 (inactive); in [12], -0.205 (inactive); in test [13], 0.0197 (inactive); in test [14], -0.451 (inactive); in test [16], -0.472 (inactive).

As to `COCCOC(=O)N1C(=O)[C@@]2(c3cc(C#CCCO)ccc31)[C@H](c1ccc(OCCO)cc1)N1[C@H](c3ccccc3)[C@H](c3ccccc3)OC(=O)[C@H]1[C@@H]2C(=O)N1CCN(c2ncccn2)CC1`, the composite z-score is -0.204 in test [1]; -0.0161 in [2]; -0.0972 in test [3]; 0.281 in [4]; 1.33 in test [5]; 0.317 in test [6]. The composite z-score in test [7] is 1.23; in test [9] it was 0.658; in test [10], 0.0274; in [11], 1.55; in test [15], 2.42; in test [17], -0.123. Besides, the composite z-score in [18] is 1.23; in test [19] it was 1.06; in [20], -0.0066. In addition, the z-score in test [8] was -0.37 (inactive); in test [12], -0.01 (inactive); in test [13], 0.342 (inactive); in test [14], 2.94 (inactive); in [16], -0.0542 (inactive).

Take `CS(=O)(=O)CCOC(=O)C1=CC(CCCO)=CC(c2ccc(CN3CCCC3)cc2)N(Cc2cc3c(cc2Br)OCO3)C=C1C(=O)OCCS(C)(=O)=O` (stereo not given): the composite z-score in [1] was 0.26; in test [2] it was 1.77; in test [3], 0.127; in test [4], 1.22; in test [5], 1.38; in [6] it was 2.1. Also, the composite z-score turned out to be 1.25 in [7]; 0.624 in test [9]; 0.224 in test [10]; 1.46 in [11]; 2.5 in test [15]; 0.0417 in [17]. Besides, the composite z-score worked out at 0.334 in test [18], 1.15 in [19] and 0.101 in test [20]. Besides, the z-score in test [8] is -0.271 (inactive); in [12], 0.978 (inactive); in test [13], -5.34 (inactive); in test [14], -1.62 (inactive); in test [16], -0.567 (inactive).
